The full data set covers some 7,900 targets. This sample favours those with a hit. About 0.6% of all pairs of compound and target were hits.
Columns and labels:
Test in all cases: log2 fold change, soluble protein after heating vs DMSO (PISA); higher = thermal stabilisation; K562 cells, 10 uM, 30 min; active = over 0.2 and 3.5 SD of the protein, either way, in both replicates (recomputed)
[1] = compound: CC1=C(C=C(C=C1)NC(=O)C2=CC(=CC=C2)C(C)(C)C#N)NC3=CC4=C(C=C3)N=CN(C4=O)C
In short: (§1)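 Quantification of soluble protein used TMTpro 16plex LC-MS/MS, with channel sums equalised. Samples were the supernatant after 21,000xg for 90 min of pooled aliquots from K562 cells (2×10^6 cells/mL) treated with 10 μM compound for 30 min, heated for 3 min over 48°C-58°C, and extracted in PBS with 0.5% NP-40 at 4°C. Values, from duplicates, describe thermal stability against control samples on a log2 fold-change scale.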

[2] = compound: CC1=C(C=C(C=C1)NC(=O)C2=CC(=CC=C2)N(C)C)NC(=O)C3=CC=C(C=C3)O
In short: as §1

[3] = compound: CC1=CC=C(C=C1)SC2=C3C=C(SC3=CN=C2)C(=O)N
In short: as §1

[4] = compound: CC1=NC(=CC=C1)C2=C(N=C(N2)C(C)(C)C)C3=CC4=NC=CN=C4C=C3
In short: as §1

[5] = compound: CCCCN(Cc1ccc(C(=O)NO)cc1)C(=O)Nc1ccccc1 [Nexturastat A]
In short: as §1

[6] = compound: CCCS(=O)(=O)Nc1ccc(F)c(C(=O)c2c[nH]c3ncc(-c4ccc(Cl)cc4)cc23)c1F [vemurafenib]
In short: as §1

[7] = compound: CCCS(=O)(=O)Nc1ccc(F)c(C(=O)c2c[nH]c3ncc(Cl)cc23)c1F
In short: as §1

[8] = compound: CCCc1cc(C)[nH]c(=O)c1CNC(=O)c1cc(-c2ccnc(N3CCN(C)CC3)c2)cc2c1cnn2C(C)C
In short: as §1

[9] = compound: CCN(CC)Cc1ccc2cc(COC(=O)Nc3ccc(C(=O)NO)cc3)ccc2c1 [givinostat]
In short: as §1

[10] = compound: CC[C@@H]1C(=O)N(C)c2cnc(Nc3ccc(C(=O)NC4CCN(C)CC4)cc3OC)nc2N1C1CCCC1
In short: as §1

[11] = compound: CC[C@@H]1C(=O)N(C)c2cnc(Nc3ccc(C(=O)N[C@H]4CC[C@H](N5CCN(CC6CC6)CC5)CC4)cc3OC)nc2N1C(C)C [volasertib]
In short: as §1

[12] = compound: CC[C@H](C)N1C=C(C2=C(C=C(C=C21)C3=CN=C(C=C3)N4CCNCC4)C(=O)NCC5=C(C=C(NC5=O)C)C)C
In short: as §1

[13] = compound: CC[C@H](C)[C@@H](C(=O)N[C@@H]([C@@H](C)O)C(=O)N[C@@H](CC(C)C)C(=O)[C@]1(CO1)C)NC(=O)[C@H]([C@@H](C)CC)N(C)C(=O)C [epoxomicin]
In short: as §1

[14] = compound: CCn1c(C(=O)N(C2CC2)C2CC2)cc2c3c(ncn3C)c(Nc3cc(C)n(C)n3)nc21
In short: as §1

[15] = compound: CCn1cc(-c2ccnc3[nH]c(-c4cccc(CN(C)C)c4)cc23)c(-c2ccc(NC(=O)N(C)C)cc2)n1
In short: as §1

[16] = compound: CN(C)CC(=O)Nc1ccc2[nH]c(=O)c3ccccc3c2c1
In short: as §1

[17] = compound: CN(CCOC1=CC=C(C=C1)C[C@H]2C(=O)NC(=O)S2)C3=CC=CC=N3 (racemic) [rosiglitazone]
In short: as §1

[18] = compound: CN1C2=C(C3=C1C(=O)N(N=C3)CC4=CC(=CC=C4)N)SC(=C2)S(=O)C
In short: as §1

[19] = compound: CN1CCC(CNc2ccc3ncc(-c4cccc(OC(F)(F)F)c4)n3n2)CC1
In short: as §1

[20] = compound: CCN(CCCOc1ccc2c(Nc3cc(CC(=O)Nc4cccc(F)c4)[nH]n3)ncnc2c1)CCOP(=O)(O)O [barasertib]
In short: as §1

Measured: log2 fold change

CDK5 (UniProt Q00535)
inactive: [1] -0.053 | [2] -0.009 | [3] 0.001 | [4] -0.008 | [5] -0.002 | [6] 0.031 | [7] 0.058 | [8] 0.078 | [9] 0.003 | [10] -0.087 | [12] 0.095 | [13] 0 | [14] 0.004 | [15] -0.039 | [16] 0.002 | [17] 0.041 | [18] -0.014 | [19] 0.025
active: [11] -0.259

CSNK1D (UniProt P48730)
inactive: [1] -0.001 | [2] 0.003 | [3] -0.033 | [4] -0.018 | [5] 0.117 | [6] 0.081 | [7] -0.047 | [8] 0.015 | [9] -0.254 | [20] -0.032 | [11] -0.133 | [12] 0 | [13] 0.026 | [14] -0.088 | [16] -0.019 | [17] -0.062 | [18] 0.15 | [19] 0.315

CDCA2 (UniProt Q69YH5)
active: [5] 0.638
inactive: [1] -0.134 | [2] 0.033 | [3] -0.047 | [4] -0.299 | [6] -0.009 | [7] -0.043 | [8] -0.027 | [9] 0.382 | [10] 0.193 | [11] 0.275 | [12] -0.131 | [13] -0.025 | [14] 0.015 | [15] 0.152 | [16] -0.038 | [19] 0.205

CRTC1 isoform 2 (UniProt Q6UUV9)
inactive: [1] -0.001 | [2] 0.195 | [3] -0.086 | [4] 0.073 | [5] 0.24 | [6] -0.035 | [7] 0.051 | [9] 0.158 | [20] 0.015 | [11] 0.211 | [13] -0.062 | [14] -0.164 | [15] 0.034 | [16] -0.069 | [17] 0.065 | [18] -0.153 | [19] 0.101

COX17 (UniProt Q14061)
UniProt Q14061, sequence (Q14061 whole entry, looked up): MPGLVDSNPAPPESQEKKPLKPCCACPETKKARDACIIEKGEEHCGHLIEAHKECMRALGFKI
inactive: [1] -0.015 | [2] -0.358 | [4] 0.024 | [5] 0 | [6] 0.029 | [8] 0.025 | [9] 0.029 | [12] 0.044 | [13] 0.504 | [14] -0.097 | [15] -0.154 | [16] -0.051 | [18] -0.146 | [19] 0.055

CMTM3 (UniProt Q96MX0)
UniProt Q96MX0, sequence (Q96MX0 whole entry, looked up): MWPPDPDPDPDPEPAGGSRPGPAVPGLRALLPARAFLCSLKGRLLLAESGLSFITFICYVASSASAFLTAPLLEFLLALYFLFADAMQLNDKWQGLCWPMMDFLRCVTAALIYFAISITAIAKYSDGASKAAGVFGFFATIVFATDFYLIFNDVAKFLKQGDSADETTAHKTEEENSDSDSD
inactive: [1] 0.052 | [3] 0.117 | [4] -0.027 | [5] -0.119 | [6] 0 | [7] 0.001 | [8] -0.024 | [9] -0.016 | [20] 0.098 | [10] 0.066 | [11] -0.088 | [12] -0.061 | [13] 0.075 | [14] -0.009 | [15] 0.057 | [16] 0.02 | [18] 0.048 | [19] -0.122
active: [17] -0.324

CHAF1A (UniProt Q13111)
inactive: [1] 0.035 | [2] -0.054 | [3] 0.087 | [4] -0.116 | [5] 0.088 | [7] 0.026 | [8] -0.097 | [9] 0.149 | [20] 0.107 | [10] 0.025 | [11] -0.021 | [12] 0.036 | [13] -0.039 | [14] -0.078 | [15] 0.064 | [17] -0.018 | [18] 0.158 | [19] 0.051

C9orf72 (UniProt Q96LT7)
inactive: [1] 0.108 | [2] -0.009 | [3] 0.027 | [4] -0.014 | [5] -0.102 | [6] -0.139 | [7] -0.038 | [8] 0.007 | [9] -0.022 | [20] 0.042 | [11] -0.089 | [12] 0.062 | [13] -0.008 | [14] 0.003 | [15] 0.226 | [16] 0.075 | [17] -0.033 | [18] -0.094 | [19] 0.209

CAV2 (UniProt P51636)
inactive: [1] -0.164 | [3] -0.018 | [4] 0.078 | [7] 0.087 | [8] 0.001 | [9] 0.137 | [20] 0.175 | [11] -0.098 | [12] -0.032 | [14] -0.059 | [15] -0.036 | [17] -0.076 | [18] 0.01 | [19] 0.074

CFAP58 (UniProt Q5T655)
inactive: [2] 0.185 | [3] 0.07 | [7] -0.175 | [8] -0.219 | [10] -0.353 | [11] -0.04 | [15] -0.112 | [19] -0.272

CASP7 isoform 3 (UniProt P55210)
inactive: [5] 0.255 | [9] -0.005 | [20] -0.249 | [10] 0.014 | [12] 0.017 | [13] 0.222 | [14] -0.001 | [15] -0.569 | [17] 0.259 | [18] 0.032 | [19] -0.697

CFAP47 (UniProt Q6ZTR5)
UniProt Q6ZTR5, sequence (Q6ZTR5 whole entry, looked up): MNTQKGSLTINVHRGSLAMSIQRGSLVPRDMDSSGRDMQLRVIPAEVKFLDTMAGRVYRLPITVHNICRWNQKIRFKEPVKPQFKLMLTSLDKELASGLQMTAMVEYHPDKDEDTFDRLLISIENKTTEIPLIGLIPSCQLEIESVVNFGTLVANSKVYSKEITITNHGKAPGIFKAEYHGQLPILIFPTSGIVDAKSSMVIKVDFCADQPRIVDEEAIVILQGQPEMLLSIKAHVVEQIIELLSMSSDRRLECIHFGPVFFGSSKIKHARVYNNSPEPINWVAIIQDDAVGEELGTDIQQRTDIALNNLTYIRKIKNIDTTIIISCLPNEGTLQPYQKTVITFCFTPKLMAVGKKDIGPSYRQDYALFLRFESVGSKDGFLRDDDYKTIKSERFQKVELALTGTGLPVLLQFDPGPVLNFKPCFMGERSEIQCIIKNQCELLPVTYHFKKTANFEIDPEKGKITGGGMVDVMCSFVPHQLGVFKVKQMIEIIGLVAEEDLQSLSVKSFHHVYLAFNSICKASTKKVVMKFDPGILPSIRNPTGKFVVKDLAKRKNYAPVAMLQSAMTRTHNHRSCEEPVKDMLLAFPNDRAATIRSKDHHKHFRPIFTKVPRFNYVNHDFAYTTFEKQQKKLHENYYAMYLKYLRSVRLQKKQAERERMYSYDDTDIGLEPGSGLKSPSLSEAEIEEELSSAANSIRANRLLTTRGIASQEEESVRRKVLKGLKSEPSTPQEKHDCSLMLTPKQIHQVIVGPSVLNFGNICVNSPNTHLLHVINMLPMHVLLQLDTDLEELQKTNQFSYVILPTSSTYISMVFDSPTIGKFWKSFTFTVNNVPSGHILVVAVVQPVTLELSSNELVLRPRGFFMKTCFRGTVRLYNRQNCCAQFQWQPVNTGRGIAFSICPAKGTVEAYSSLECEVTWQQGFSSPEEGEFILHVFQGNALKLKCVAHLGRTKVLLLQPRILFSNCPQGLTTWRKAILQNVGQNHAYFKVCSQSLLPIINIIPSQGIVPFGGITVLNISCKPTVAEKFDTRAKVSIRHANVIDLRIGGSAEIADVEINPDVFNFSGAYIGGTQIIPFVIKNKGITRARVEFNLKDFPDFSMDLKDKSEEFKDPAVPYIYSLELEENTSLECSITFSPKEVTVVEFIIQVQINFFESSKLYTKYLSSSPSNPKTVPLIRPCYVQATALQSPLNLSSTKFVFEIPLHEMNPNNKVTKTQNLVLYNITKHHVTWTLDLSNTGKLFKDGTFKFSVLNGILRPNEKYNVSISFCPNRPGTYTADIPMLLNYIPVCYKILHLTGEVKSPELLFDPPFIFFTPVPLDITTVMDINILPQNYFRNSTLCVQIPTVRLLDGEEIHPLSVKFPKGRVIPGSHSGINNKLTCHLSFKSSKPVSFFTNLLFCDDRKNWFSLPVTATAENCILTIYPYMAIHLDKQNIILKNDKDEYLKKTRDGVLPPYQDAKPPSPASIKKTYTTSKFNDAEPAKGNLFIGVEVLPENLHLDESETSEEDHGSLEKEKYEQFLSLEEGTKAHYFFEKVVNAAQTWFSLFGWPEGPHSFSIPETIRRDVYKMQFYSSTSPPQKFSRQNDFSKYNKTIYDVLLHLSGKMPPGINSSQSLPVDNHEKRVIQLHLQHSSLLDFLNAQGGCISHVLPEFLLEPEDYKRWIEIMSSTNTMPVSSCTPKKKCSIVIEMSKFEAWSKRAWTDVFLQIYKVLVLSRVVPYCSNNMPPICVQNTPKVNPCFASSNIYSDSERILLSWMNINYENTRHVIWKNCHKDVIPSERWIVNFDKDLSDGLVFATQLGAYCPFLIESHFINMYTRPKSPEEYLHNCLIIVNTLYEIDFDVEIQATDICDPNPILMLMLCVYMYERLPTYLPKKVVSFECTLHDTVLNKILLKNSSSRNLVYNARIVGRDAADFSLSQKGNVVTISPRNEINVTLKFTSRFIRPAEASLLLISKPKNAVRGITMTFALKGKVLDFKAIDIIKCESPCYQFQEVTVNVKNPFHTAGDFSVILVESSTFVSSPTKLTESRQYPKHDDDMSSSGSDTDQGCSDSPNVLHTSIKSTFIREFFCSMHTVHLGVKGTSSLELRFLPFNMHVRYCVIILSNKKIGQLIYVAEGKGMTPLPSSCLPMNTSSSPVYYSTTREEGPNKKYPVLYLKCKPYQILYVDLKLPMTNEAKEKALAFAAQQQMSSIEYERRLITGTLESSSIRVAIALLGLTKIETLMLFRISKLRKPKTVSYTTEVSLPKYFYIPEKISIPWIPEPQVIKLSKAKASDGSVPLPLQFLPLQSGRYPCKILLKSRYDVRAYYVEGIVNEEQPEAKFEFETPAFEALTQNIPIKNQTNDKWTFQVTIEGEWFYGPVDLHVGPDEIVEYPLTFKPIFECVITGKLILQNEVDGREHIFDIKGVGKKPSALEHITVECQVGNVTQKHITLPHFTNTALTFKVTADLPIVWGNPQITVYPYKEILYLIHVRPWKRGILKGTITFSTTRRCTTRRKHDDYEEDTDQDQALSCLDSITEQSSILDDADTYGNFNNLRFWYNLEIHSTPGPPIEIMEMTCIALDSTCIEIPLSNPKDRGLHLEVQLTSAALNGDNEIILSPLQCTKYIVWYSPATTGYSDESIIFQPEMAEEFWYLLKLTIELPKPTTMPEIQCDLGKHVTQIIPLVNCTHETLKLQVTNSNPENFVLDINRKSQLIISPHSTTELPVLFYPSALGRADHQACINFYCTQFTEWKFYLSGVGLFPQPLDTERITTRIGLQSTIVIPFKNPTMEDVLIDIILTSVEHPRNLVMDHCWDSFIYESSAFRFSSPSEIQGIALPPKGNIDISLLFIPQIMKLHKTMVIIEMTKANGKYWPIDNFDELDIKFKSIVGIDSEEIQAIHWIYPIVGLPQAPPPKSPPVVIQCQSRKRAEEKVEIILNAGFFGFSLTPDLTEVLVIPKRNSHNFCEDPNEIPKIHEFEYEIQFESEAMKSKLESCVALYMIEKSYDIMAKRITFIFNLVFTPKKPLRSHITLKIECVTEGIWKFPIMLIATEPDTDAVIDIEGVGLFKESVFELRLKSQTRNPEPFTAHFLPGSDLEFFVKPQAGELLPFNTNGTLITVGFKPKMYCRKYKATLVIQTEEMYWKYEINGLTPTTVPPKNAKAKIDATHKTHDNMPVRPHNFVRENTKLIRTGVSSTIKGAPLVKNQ
inactive: [3] -0.159 | [5] -0.041 | [6] -0.11 | [7] -0.106 | [20] -0.035 | [10] 0.063 | [11] 0.065 | [13] -0.006 | [16] -0.248 | [17] 0.108 | [18] 0.23

CASK (UniProt O14936)
UniProt O14936, sequence (O14936 whole entry, looked up): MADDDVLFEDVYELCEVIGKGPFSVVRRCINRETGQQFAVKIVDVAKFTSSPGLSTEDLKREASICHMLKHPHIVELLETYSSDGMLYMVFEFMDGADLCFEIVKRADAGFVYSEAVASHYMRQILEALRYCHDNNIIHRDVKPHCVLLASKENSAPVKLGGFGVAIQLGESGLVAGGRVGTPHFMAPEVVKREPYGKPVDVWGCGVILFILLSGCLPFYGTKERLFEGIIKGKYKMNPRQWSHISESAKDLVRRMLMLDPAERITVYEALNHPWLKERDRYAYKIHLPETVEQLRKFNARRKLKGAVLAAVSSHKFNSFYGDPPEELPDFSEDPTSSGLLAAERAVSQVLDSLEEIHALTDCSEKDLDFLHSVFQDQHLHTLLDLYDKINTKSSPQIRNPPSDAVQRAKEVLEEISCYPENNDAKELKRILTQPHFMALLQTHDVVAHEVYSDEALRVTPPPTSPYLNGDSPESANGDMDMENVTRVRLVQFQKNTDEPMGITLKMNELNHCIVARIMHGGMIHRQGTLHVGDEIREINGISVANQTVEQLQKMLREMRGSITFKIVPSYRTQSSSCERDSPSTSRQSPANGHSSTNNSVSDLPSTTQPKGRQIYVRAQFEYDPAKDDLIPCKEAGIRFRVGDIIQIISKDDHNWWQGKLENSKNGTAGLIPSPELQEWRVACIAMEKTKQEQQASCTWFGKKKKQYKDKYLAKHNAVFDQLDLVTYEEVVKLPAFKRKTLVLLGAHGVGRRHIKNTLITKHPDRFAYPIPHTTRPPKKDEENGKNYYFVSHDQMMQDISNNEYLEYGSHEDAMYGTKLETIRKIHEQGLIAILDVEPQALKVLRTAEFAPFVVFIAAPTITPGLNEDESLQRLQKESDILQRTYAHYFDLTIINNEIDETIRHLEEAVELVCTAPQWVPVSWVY
inactive: [4] -0.091 | [9] -0.06 | [14] -0.086 | [18] 0.014

CNN1 (UniProt P51911)
inactive: [1] -0.068 | [3] -0.1 | [5] -0.029 | [6] 0.056 | [7] -0.042 | [8] -0.012 | [10] -0.049 | [11] -0.066 | [12] -0.066 | [13] -0.015 | [15] -0.403 | [16] -0.007 | [19] -0.192

CNOT4 isoform 9 (UniProt O95628)
inactive: [2] -0.034 | [3] 0.003 | [4] 0.017 | [6] -0.059 | [7] 0.006 | [8] -0.171 | [9] 0.053 | [20] 0.015 | [10] 0.198 | [11] -0.006 | [12] -0.046 | [14] 0.017 | [15] -0.095 | [16] 0.046 | [17] -0.022 | [18] -0.105 | [19] 0.072

CDK2AP2 (UniProt O75956)
UniProt O75956, sequence (O75956 whole entry, looked up): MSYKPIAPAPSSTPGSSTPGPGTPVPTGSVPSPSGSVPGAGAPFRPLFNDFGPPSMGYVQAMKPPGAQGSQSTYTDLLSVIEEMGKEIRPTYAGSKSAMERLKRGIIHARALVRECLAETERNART
inactive: [2] -0.14 | [4] 0.021 | [5] 0.022 | [8] -0.065 | [9] -0.154 | [20] -0.029 | [10] 0.078 | [12] -0.04 | [13] 0.137 | [14] 0.074 | [17] -0.002

COMMD3-BMI1 (UniProt R4GMX3)
inactive: [1] -0.002 | [3] -0.126 | [5] 0.03 | [11] 0.038 | [12] 0.062 | [13] 0.026 | [15] 0.006 | [19] -0.105
active: [7] -0.426

C5orf30 (UniProt Q96GV9)
inactive: [3] -0.126 | [5] -0.186 | [7] 0.103 | [11] 0.001 | [13] 0.165

CLASP2 (UniProt O75122)
inactive: [2] -0.286 | [3] -0.103 | [4] 0.065 | [7] -0.068 | [8] -0.017 | [9] 0.031 | [20] 0.031 | [10] -0.104 | [11] -0.123 | [12] 0.083 | [14] -0.038 | [17] 0.166

CARD9 (UniProt Q9H257)
UniProt Q9H257, sequence (Q9H257 whole entry, looked up): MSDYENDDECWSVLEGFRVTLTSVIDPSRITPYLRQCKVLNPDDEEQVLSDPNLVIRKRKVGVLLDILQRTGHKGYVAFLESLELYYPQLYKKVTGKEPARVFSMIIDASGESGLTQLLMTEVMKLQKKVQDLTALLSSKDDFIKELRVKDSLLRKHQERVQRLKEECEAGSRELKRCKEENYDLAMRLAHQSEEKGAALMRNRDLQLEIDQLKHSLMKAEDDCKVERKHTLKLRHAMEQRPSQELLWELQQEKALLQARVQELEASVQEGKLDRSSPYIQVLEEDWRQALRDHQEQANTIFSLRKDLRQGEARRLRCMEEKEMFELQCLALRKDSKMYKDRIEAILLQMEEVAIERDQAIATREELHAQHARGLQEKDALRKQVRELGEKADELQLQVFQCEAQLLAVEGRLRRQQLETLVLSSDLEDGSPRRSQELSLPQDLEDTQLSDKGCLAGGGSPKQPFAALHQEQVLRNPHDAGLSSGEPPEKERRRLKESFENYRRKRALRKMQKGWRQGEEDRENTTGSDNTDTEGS
inactive: [2] -0.15 | [4] 0.052 | [9] -0.106 | [14] -0.103

CRLS1 (UniProt Q9UJA2)
inactive: [3] 0.064 | [4] -0.014 | [6] 0.033 | [7] 0.117 | [8] -0.074 | [9] -0.108 | [10] 0.029 | [11] 0.026 | [12] 0.001 | [14] -0.024 | [15] 0.052 | [16] -0.024 | [18] -0.006 | [19] 0.09
active: [1] 0.337

CCND3 (UniProt P30281)
active: [13] 0.363
inactive: [2] 0.046 | [3] 0.063 | [5] -0.004 | [6] -0.077 | [7] -0.028 | [8] -0.062 | [9] 0.021 | [20] 0.079 | [10] -0.085 | [11] 0.102 | [14] -0.003 | [15] -0.021 | [16] -0.022 | [17] -0.025 | [18] 0.063 | [19] -0.175

CSNK1A1 isoform 3 (UniProt P48729)
inactive: [3] -0.08 | [7] 0.227 | [8] -0.035 | [20] -0.089 | [11] -0.224 | [17] -0.005
